Nrf2 activator: activators of Nrf2 (ARE) signaling; Potency, µM (highest dose often 46.1 µM), actives largely listed as activators; AID 624171; actives 0.31% (n = 410,000); AREc32 ARE-luciferase reporter (MCF7-derived line), luminescence, 24 h; also: nearly all actives have a fitted effect of over 65% in size
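Reporter line AREc32 (ARE-Fluc), seeded overnight in OPTI-MEM with 5% FBS; compound pin-transferred, 24 hr at 37 deg C, 5% CO2; luminescent read-out.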
p53 reactivator: restores transcriptional activity of mutant p53 | H1299 p53-A138V BP100-luciferase reporter, luminescence, 24 h | Potency, µM (top dose mostly 92.2 µM), hits mostly activators | actives 0.063% (n = 320,000) | AID 504706; also: nearly all actives have a fitted effect of over 45% in size
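p53-null H1299 cells stably carrying temperature-sensitive p53-A138V and a BP100-luciferase reporter were pinned with compounds (4-point, 1:5 series) and held 24 hrs at 37 deg C. Luminescence was read 10 min after detection reagent.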
IL-2 act: activators of IL-2; IL-2 activation reporter assay, cell-based qHTS; stimulated with anti-CD3/CD4/CD28 beads; in transgenic mouse T cells; activation, % (series mostly up to about 46 µM); actives 0.065% (n = 360,000); AID 652025; in the data active = activation above about 50%; inconclusive = mostly about 30% to 49%
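Readout is EGFP and DsRed signal by fluorescent plate cytometry after 18 h at 37 degrees C. Transgenic mouse T cells (750/well) received compound for 60 min before bead stimulation (anti-CD3, anti-CD4, anti-CD28); memory T cells served as non-tolerant control.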
BRCA1 expr up: activators of BRCA1 expression; actives 1.1% (n = 380,000); AID 624202; Potency, µM (doses to about 46.1 µM), actives largely listed as activators; MCF7-BRCA1-FFLuc reporter, luminescence, 48 h; response scale: scaled: vehicle 0%, 10 µM genistein 100%; also: nearly all actives have a fitted effect of over 80% in size
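MCF7 cells carrying a BRCA1-firefly luciferase reporter (2000 cells/well, phenol-red free MEM) were attached for 2 h at 37 °C, then given compounds for 48 h. Luminescence was read 15 min after luciferase reagent; activity normalized to genistein (10 microM) and DMSO.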
Nrf2 inh: blocks Nrf2 signaling; AID 504444; actives 2.1% (n = 360,000); A549 ARE-Fluc reporter, luciferase luminescence, 18-24 h; Potency, µM (titrated, usually from 46 µM), usual class: inhibitors; also: nearly all actives have a fitted effect of over 60% in size
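Quantitative HTS in A549 cells stably bearing an antioxidant response element-firefly luciferase construct. Inhibition of Nrf2-driven transcription was scored by luminescence after 18-24 h of compound exposure at 37 °C.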
A549 tox: A549 cytotoxicity, counter-screen for Nrf2 inhibitors; A549 ARE-Fluc cells, CellTiter-Fluor viability, 18-24 h; Potency, µM (series often up to 46 µM), actives largely listed as inhibitors; actives 0.16% (n = 390,000); AID 504648
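A549 ARE_Fluc cells in 5% FBS OPTI-MEM were exposed to compounds in concentration-response for 18-24 h at 37 deg C. Viability was read by CellTiter-Fluor fluorescence (Ex 405/Em 525) after 30 min, before the luciferase read.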
Hits are given with their value; – = inactive; ? = inconclusive; · = no result shown; [ ] = remark or other dose. Only some compounds are listed: those with a hit (about 3.2% of all), similar ones and a draw of the others. Unless noted, calls follow the shape of the dose curve; as a rule, active = well fitted curve in the direction sought with a large enough effect; inconclusive = small, poorly fitted or top-dose-only effect, or another doubt; inactive = no such curve, though single readings can be large; an effect the other way counts as inactive or inconclusive.

SMILES	Nrf2 activator	p53 reactivator	IL-2 act	BRCA1 expr up	Nrf2 inh	A549 tox
CC(/C=C/c1ccco1)=N\NC(=O)CNc1ccc2ccccc2c1	10µM	–	–	–	–	–
COc1cccc(C2c3c(ncn(-c4ccccc4C)c3=N)Oc3ccc4ccccc4c32)c1 (configuration not stated)	·	·	·	·	–	–
COCCn1c(C)cc(O)c(C(c2ccccc2OC)N2CCCCC2)c1=O (configuration not stated)	–	·	·	·	·	–
O=C(CNC(=S)NC(=O)c1ccccc1Br)c1ccccc1	2.24µM	–	–	–	?	–
O=C(CCl)Nc1cc(SCC(O)CO)cc([N+](=O)[O-])c1 (configuration not stated)	–[9.22 µM]	–	–	–	4.61µM	6.51µM
N#C/C(=C\c1ccc(-c2nc3ccccc3s2)o1)C(N)=O	11.2µM	–	–	–	?	–
CC(=O)c1c(C)[nH]c(C(=O)CSc2ncnc3sc(-c4ccccc4)cc23)c1C	–[9.22 µM]	–	–	–	5.2µM	–
C(=NN1CCCCCC1)c1ccc2ccccc2n1	–	·	–	–	18µM	–
O=C(Nc1cccc(-c2nc3ncccc3o2)c1)c1ccc(-c2cccc(Cl)c2Cl)o1	–	·	·	·	5.8µM	–
O=[N+]([O-])c1cc(Cl)c(O)c2ncccc12	–	?	–	–	20.6µM	?
COc1ccc(C2/C=C\CN(CC(C)C)C(C)C(=O)N2Cc2ccc(F)cc2)cc1 (configuration not stated)	·	·	·	·	–	–
O=C(C[n+]1cccc(Br)c1)c1ccc2c(c1)CCCC2	·	·	·	–	·	·
Cc1cccc(OCC(=O)OCc2cc(=O)n3nc(C4CC4)sc3n2)c1	–	·	·	–	?	–
CCCN1C(=O)/C(=C/c2c(N3CCNC(=O)C3CC(=O)OCC)nc3c(C)cccn3c2=O)SC1=S (configuration not stated)	–	–	?	–	20.6µM	?
Cc1cc(C(=O)Nc2ccc(Br)cc2)cs1	11µM	?	–	?	?	–
COc1cc(NC(=O)c2c(C)oc3c2C2=NCCN2C=N3)cc(OC)c1OC	–	·	·	–	–	–
O=C(O)CSc1ncnc2sc(-c3ccccc3)cc12	–	–	–	–	–	–
CC(=O)c1ccc(NC(=O)c2cnn3ccccc23)cc1	–	–	–	–	?	–
O=C(Nc1nnc(CCc2ccccc2)s1)c1ccco1	?	?	–	–	–	–
O=C(Cc1cccs1)NCCc1ccc(F)cc1	–	·	–	–	–	–
CCOc1ccc(N2CC(c3nc(-c4cc(OC)c(OC)c(OC)c4)no3)CC2=O)cc1 (configuration not stated)	–	·	·	·	–	–
N#C/C(=C/c1ccc(-c2ccc(S(N)(=O)=O)cc2)o1)c1nc2ccccc2s1	–	–	71.1	–	?	–
Cc1sc(NC(=O)Cn2[nH]c(=O)c3ccccc3c2=O)nc1-c1ccccc1	–[9.22 µM]	–	–	–	16.4µM	–
c1csc(-c2noc(COc3ccc4c(c3)CCCC4)n2)c1	–	?	–	3.98µM	?	–[1.84 µM]
COc1cc2nc(C#N)nc(N)c2cc1OC	·	·	·	–	·	·
SMILES	Nrf2 activator	p53 reactivator	IL-2 act	BRCA1 expr up	Nrf2 inh	A549 tox
OC(Cc1ccnc2ccccc12)C(Cl)(Cl)Cl (configuration not stated)	–	·	–	–	18µM	–
Cc1nc(N2CCCC2)ncc1C(=O)N1CCN(c2ccc(Cl)cc2)CC1	–	·	·	·	·	–
CCN(CC)S(=O)(=O)c1ccc(/C=C/C(=O)Nc2ccc(N3CCOCC3)cc2)cc1	–	–	–	–	16.4µM	–
Cc1cc(C[n+]2ccsc2N)c2ncccc2c1	–	–	–	–	–	–
N/C(=N\OC(=O)/C=C/c1ccccc1)c1ccccc1	11.2µM	?	–	7.08µM	?	–
CCN(CC)S(=O)(=O)c1cc(NC(=O)COC(=O)c2c(C)noc2C)ccc1C	–	–	–	–	20.6µM	?
CC(=O)Oc1ccc(C2OC(=O)c3ccccc3N2C(C)=O)cc1 (configuration not stated)	–	–	–	–	–	–
CC(=O)c1ccccc1NC(=O)c1ccc(N2CCCC2=O)cc1	–	–	–	7.9µM	–	–
